Assay results: PubChem BioAssay (NCATS)
Inconclusive results are not listed. Where a call stands in place of a potency, no number is given. The source made the active and inactive calls. Unless noted, calls follow the shape of the dose curve; as a rule, active = well fitted curve in the direction sought with a large enough effect; inconclusive = small, poorly fitted or top-dose-only effect, or another doubt; inactive = no such curve, though single readings can be large; an effect the other way counts as inactive or inconclusive.

What was measured:
[1] = qHTS Assay for Identification of Small Molecule Agonists for Thrombopoietin (TPO) Signaling Pathway (AID 917)
Procedure, shortened: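 Stimulation at the TPO EC50 (26 pM final) was used to detect activators. Ba/F3 mouse cells bearing human TPO receptor and a luciferase reporter under the Glycoprotein IIb promoter were exposed to compounds for 24 hrs at 37 C.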

[2] = Cell Viability - LYMP2-001 (AID 921); also: series mostly up to about 92 µM; nearly all actives have a fitted effect of over 70% in size
Procedure, shortened: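 Human lymphoblastoid LYMP2-001 cells, 2500 per well, in complete medium, treated 24 h at 37 C. Viability from cellular ATP by CellTiter-Glo luminescence; AC50 from Hill-equation fits of qHTS concentration-response.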

[3] = biological target: Pyruvate kinase (Leishmania mexicana) (UniProt Q27686); experiment: qHTS Validation Assay for Inhibitors of Leishmania Mexicana Pyruvate Kinase (AID 945)
Chain of Pyruvate kinase (Leishmania mexicana) (Q27686 2-499 E452W): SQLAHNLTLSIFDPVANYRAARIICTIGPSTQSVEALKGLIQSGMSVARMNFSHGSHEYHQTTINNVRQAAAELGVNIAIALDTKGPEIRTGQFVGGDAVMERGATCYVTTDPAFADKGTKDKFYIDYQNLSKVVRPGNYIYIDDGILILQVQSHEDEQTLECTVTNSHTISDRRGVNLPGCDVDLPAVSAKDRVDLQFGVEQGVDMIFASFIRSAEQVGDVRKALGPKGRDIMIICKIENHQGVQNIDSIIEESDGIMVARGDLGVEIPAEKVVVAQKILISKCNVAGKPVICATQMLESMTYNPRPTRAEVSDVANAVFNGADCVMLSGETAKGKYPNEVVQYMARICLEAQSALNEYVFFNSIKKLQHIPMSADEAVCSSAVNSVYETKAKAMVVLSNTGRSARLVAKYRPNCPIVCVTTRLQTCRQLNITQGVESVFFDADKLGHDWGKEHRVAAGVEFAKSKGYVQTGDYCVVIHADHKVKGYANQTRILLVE
Procedure, shortened: (§1)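 Purified LmPYK (E451W mutant, 0.2 nM) was incubated 1 h at room temperature with 0.5 mM PEP and 0.1 mM ADP in 50 mM imidazole pH 7.2, 50 mM KCl, 7 mM MgCl2; ATP formed was read by PKLight luminescence, normalized to DMSO wells.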

[4] = MultiTox-Fluor Cytotoxicity Assay - LYMP1-001 - Dead Cells (AID 946)
Procedure, shortened: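 AC50 from Hill fit of concentration-response; data normalized to DMSO (basal) and 15 uM tetraoctylammonium bromide (100%). LYMP1-001 lymphoblastoid cells, 2500/well, 16 hr compound at 37 C; dead-cell protease fluorescence, Ex/Em 485/520.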

[5] = MultiTox-Fluor Cytotoxicity Assay - LYMP1-001 - Live Cells (AID 947)
[6] = Cell Viability - LYMP1-002 - Assay at 16 hr (AID 948)
Procedure, shortened: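 LYMP1-002 human lymphoblastoid cells, 2500/well, were treated with compounds for 16 hr at 37 C in complete medium. Viability was read as intracellular ATP by CellTiter-Glo luminescence, and AC50 was derived from a Hill fit to concentration-response data.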

[7] = biological target: Pyruvate kinase PKM (Homo sapiens) (UniProt P14618); experiment: qHTS Assay for Activators of Human Muscle Pyruvate Kinase (AID 954; active = well fitted curve in the direction sought with a large enough effect, not every such curve was filed as active)
Chain of Pyruvate kinase PKM (Homo sapiens) (P14618 whole entry, looked up): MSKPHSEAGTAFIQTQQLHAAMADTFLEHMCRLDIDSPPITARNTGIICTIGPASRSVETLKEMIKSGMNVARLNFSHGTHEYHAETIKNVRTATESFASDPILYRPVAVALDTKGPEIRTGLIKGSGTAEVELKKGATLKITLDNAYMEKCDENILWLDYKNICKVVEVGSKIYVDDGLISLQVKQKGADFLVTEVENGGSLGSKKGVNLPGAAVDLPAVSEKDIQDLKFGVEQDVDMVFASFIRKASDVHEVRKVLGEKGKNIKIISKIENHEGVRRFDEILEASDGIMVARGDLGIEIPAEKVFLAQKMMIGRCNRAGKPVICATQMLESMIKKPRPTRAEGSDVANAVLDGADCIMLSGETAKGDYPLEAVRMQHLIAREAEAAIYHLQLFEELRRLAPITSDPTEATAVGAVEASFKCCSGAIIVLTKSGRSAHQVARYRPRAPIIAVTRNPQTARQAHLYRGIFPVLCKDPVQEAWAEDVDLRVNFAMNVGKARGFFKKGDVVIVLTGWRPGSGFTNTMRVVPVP
Procedure, shortened: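 A coupled luminescent readout tracked ATP made from ADP by purified PKM2. Final conditions included 0.1 nM enzyme, PEP and ADP at 0.5 and 0.1 mM, pH 7.2 imidazole buffer with BSA, and a one-hour room-temperature reaction.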

[8] = MultiTox-Fluor Cytotoxicity Assay - LYMP1-002 - Live Cells (AID 955);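 also: cells exposed to compound for 16 hours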
Procedure, shortened: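 In this qHTS viability format, lymphoblastoid cells (LYMP1-002, human) received compound for 16 hr at 37 C. Fluorogenic GF-AFC cleavage by viable cells was detected at 405/510 nm after 1 h at room temperature.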

[9] = Cell Viability - LYMP1-003 - Assay at 24 hr (AID 963)
Procedure, shortened: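 The lymphoblastoid line was treated with titrated compounds for 24 hours, and viable cell number estimated from luciferase-based ATP luminescence.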

[10] = Cell Viability - LYMP1-003 - Assay at 40 hr (AID 964); also: series mostly up to about 92 µM; nearly all actives have a fitted effect of over 60% in size
Procedure, shortened: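 Acute toxicity is scored as a concentration-dependent loss of intracellular ATP in LYMP1-003 cells (2500/well, complete medium) after 40 hr at 37 C, measured by CellTiter-Glo luminescence; AC50 values derive from standard Hill modelling.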

[11] = Cell Viability - LYMP2-003 (AID 965);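 also: cells exposed to compounds for 24 h before reading; nearly all actives have a fitted effect of over 50% in size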
Procedure, shortened: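 Human lymphoblastoid LYMP2-003 cells, 2500/well, exposed to compounds for 24 h at 37 C in complete medium. Viability read as intracellular ATP by CellTiter-Glo luminescence; AC50 from Hill-equation fits of qHTS concentration-response data.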

[12] = Cell Viability - LYMP2-004 (AID 966); also: nearly all actives have a fitted effect of over 65% in size
Procedure, shortened: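 Viable-cell number estimated from ATP luminescence (CellTiter-Glo) in 2500 human lymphoblastoid cells/well after 24 hr at 37 C with compound. AC50 fitted to the standard Hill equation.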

[13] = Cell Viability - LYMP2-005 (AID 967); also: series mostly up to about 92 µM
Procedure, shortened: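 Human lymphoblastoid LYMP2-005 cells, 2,500 per well in complete medium, rested 5 h at 37C then compound-treated 24 h at 37C. Intracellular ATP read by CellTiter-Glo luminescence after 30 min at room temperature; AC50 from Hill-equation fits of concentration-response data.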

[14] = Cell Viability - LYMP2-009 (AID 968); also: series mostly up to about 92 µM; nearly all actives have a fitted effect of over 55% in size
[15] = Confirmation and Secondary Assay for Modulators of Hemoglobin Beta Chain Splicing at IVS2 705 locus (AID 930);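 also: HeLa cells stably expressing the EGFP-705 splicing reporter; series mostly up to about 46 µM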
Procedure, shortened: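 Restored EGFP fluorescence after 2-day compound exposure reports splicing correction in IVS2-705 EGFP reporter HeLa cells; positive control was 500 nM splice-blocking PNA oligo. Signal measured as well total peak GFP intensity (488 nm excitation).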

[16] = biological target: Muscarinic acetylcholine receptor M1 (Rattus norvegicus) (UniProt P08482); experiment: qHTS Assay for Antagonists of Acetylcholine Muscarinic M1 Receptor: Measurement of IP-One Response (AID 944); also: nearly all actives have a fitted effect of over 75% in size; also: potency is read from the fitted curve at half-maximal effect
Chain of Muscarinic acetylcholine receptor M1 (Rattus norvegicus) (P08482 whole entry, looked up): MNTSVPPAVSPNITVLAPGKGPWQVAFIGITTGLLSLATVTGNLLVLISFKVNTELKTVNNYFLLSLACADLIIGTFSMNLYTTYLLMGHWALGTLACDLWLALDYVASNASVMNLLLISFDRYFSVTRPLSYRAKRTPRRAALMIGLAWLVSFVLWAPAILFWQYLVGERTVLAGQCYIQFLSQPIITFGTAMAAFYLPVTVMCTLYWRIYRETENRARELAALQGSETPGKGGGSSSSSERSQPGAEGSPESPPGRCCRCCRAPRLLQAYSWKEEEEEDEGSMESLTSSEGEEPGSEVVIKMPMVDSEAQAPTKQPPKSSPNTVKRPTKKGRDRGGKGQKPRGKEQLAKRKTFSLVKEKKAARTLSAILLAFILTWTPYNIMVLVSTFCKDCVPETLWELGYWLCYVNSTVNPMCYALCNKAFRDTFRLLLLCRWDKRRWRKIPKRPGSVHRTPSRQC
Procedure, shortened: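 Antagonism was measured as loss of carbachol-driven (EC80) IP1 accumulation in CHO cells carrying rat M1, using a homogeneous IP-One TR-FRET kit read at 620 and 665 nm.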

[17] = qHTS Assay for Identification of Small Molecule Antagonists for Thrombopoietin (TPO) Signaling Pathway (AID 918); settings: TPO-dependent cell signaling reporter, antagonist mode; also: potency is read from the fitted curve at half-maximal effect; nearly all actives have a fitted effect of over 60% in size
Procedure, shortened: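 Antagonist mode at EC50 TPO (26 pM) in IL-3-free medium; murine Ba/F3 cells with human TPO receptor and GPIIb-promoter luciferase, 24 hrs at 37 C before luminescent detection.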

[18] = biological target: Muscarinic acetylcholine receptor M1 (Rattus norvegicus) (UniProt P08482); experiment: qHTS Assay for Antagonists of Acetylcholine Muscarinic M1 Receptor: Kinetic Measurement of Intracellular Calcium Response (AID 943);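 also: Fluo-4 calcium signal as peak divided by basal fluorescence over 4 min; series mostly up to about 35 µM; nearly all actives have a fitted effect of over 75% in size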
Procedure, shortened: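 Quantitative HTS in CHO-M1 (rat receptor) cells: 10 min compound exposure ahead of 100 nM carbachol, Fluo-4 fluorescence followed 4 min, value expressed as peak-to-basal ratio.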

[19] = biological target: Pyruvate kinase (Leishmania mexicana) (UniProt Q27686); experiment: qHTS Validation Assay for Activators of Leishmania Mexicana Pyruvate Kinase (AID 959)
Procedure, shortened: as §1

Cc1cn([C@H]2C=C[C@@H](CO)O2)c(=O)[nH]c1=O
Potency [1]: inactive
outcome [2]: inactive
Potency [3]: inactive
Potency [4]: inactive
outcome [5]: inactive
outcome [6]: inactive
outcome [7]: inactive
outcome [8]: inactive
outcome [9]: inactive
Potency [10]: inactive
outcome [11]: inactive
outcome [12]: inactive
outcome [13]: inactive
outcome [14]: inactive

CCc1cccc2c3c([nH]c12)C(CC)(CC(=O)O)OCC3 (stereo not given)
Potency [1]: inactive
outcome [15]: inactive
Potency [3]: inactive
outcome [7]: inactive

Cn1cnc2c1c(=O)[nH]c(=O)n2C
Potency [1]: inactive
outcome [15]: inactive
Potency [16]: inactive
Potency [3]: inactive
outcome [7]: inactive

Clc1ccccc1C(c1ccccc1)(c1ccccc1)n1ccnc1
Potency [17]: 12.6 µM (active)
outcome [15]: inactive
Potency [3]: inactive
outcome [7]: inactive

COc1nc(C)nc(Cl)c1NC1=NCCN1
Potency [1]: inactive
Potency [3]: inactive
outcome [7]: inactive

CS(=O)(=O)Nc1ccc([N+](=O)[O-])cc1Oc1ccccc1
Potency [1]: inactive
outcome [15]: inactive
outcome [7]: inactive

Nc1nnc(-c2cccc(Cl)c2Cl)c(N)n1
Potency [1]: inactive
Potency [3]: inactive
outcome [7]: inactive

Cc1ccc(-c2cc(C(F)(F)F)nn2-c2ccc(S(N)(=O)=O)cc2)cc1
outcome [2]: inactive
outcome [15]: inactive
Potency [4]: inactive
outcome [6]: inactive
outcome [8]: inactive
outcome [9]: inactive
Potency [10]: inactive
outcome [11]: inactive
outcome [12]: inactive
outcome [13]: inactive
outcome [14]: inactive

COc1ccc(C2CNC(=O)C2)cc1OC1CCCC1 (stereo not given)
Potency [1]: inactive
Potency [18]: inactive
Potency [16]: inactive
Potency [3]: inactive
outcome [7]: inactive

NC12CC3CC(CC(C3)C1)C2
Potency [1]: inactive
outcome [15]: inactive
outcome [7]: inactive

O=C1c2c(O)ccc(O)c2C(=O)c2c(NCCNCCO)ccc(NCCNCCO)c21
Potency [17]: 0.0251 µM (active)
outcome [15]: inactive
Potency [16]: 5.01 µM (active)
outcome [7]: inactive
outcome [19]: inactive
